Bioassay records: PubChem, National Center for Advancing Translational Sciences (NCATS)
Shown are actives, neighbours in structure and some others; about 5.7% of the full set was active somewhere.
IL1B secr inh – blocks inflammasome-driven IL-1 beta release; THP-1 LPS/ATP IL-1B secretion, AlphaLISA, 16 h; hits give low values; activity change, % at 57.5 µM; 4.7% of 360,000 active; in the data active = activity change below about -50%; inconclusive = mostly about -30% to -49%; also: % is scaled to controls: 0 for no effect and ±100 for the full control effect
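Secreted IL-1B measured by AlphaLISA bead assay after 16 h compound exposure of THP-1 cells; compounds (final up to 57.5 uM) added 1 h before LPS (250 ng/mL) and ATP (1.25 mM) stimulation; lower signal means less secretion.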
TGFb inhibitor – blocks TGF-b signaling; HepG2 CAGA-GFP TGF-b/SMAD3 reporter, GFP fluorescence, 18 h; TGF-beta stimulated, 500 pg/mL final; 1.2% of 410,000 active; Potency, µM (doses to about 46.1 µM), inactives show at the top dose activity, negative = inhibition, usual class: inhibitors; also: potency is read from the fitted curve at half-maximal effect; % is scaled to controls: 0 for no effect and ±100 for the full control effect; nearly all actives have a fitted effect of over 65% in size
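Inhibition of TGF-beta-driven CAGA-GFP reporter expression in HEPG2 cells is measured by cellular GFP fluorescence after 18 h stimulation with 500 pg/mL recombinant TGF-beta in 1% FBS medium at 37 degrees C.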
S2 tox – cell viability loss in ATXN counter-screen; S2 cells (HEK-293 line with an ATXN2-luciferase reporter) viability, CellTiter-Fluor protease fluorescence, 24 h; Potency, µM (doses to about 56.7 µM), hits mostly cytotoxic; 0.49% of 400,000 active; also: potency is read from the fitted curve at half-maximal effect; nearly all actives have a fitted effect of over 40% in size
ATXN2 expr inh – reduces ATXN2 reporter expression in HEK-293 cells | HEK-293 ATXN2-luciferase reporter, luminescence, 24 h | Potency, µM (titrated, usually from 57 µM), inactives show at the highest dose activity change, negative = inhibition, hits mostly inhibitors | 0.72% of 360,000 active; also: potency is read from the fitted curve at half-maximal effect; % is scaled to controls: 0 for no effect and ±100 for the full control effect; nearly all actives have a fitted effect of over 55% in size
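ATXN2-luciferase reporter cells (luciferase flanked by upstream and downstream ATXN2 gene portions) were treated 24 h at 37 °C with compounds at up to 57 uM. SteadyGlo luminescence gave expression; GF-AFC fluorescence gave viability.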
HepG2 viability – kills HepG2 cells in TGF-b inhibitor counter-screen; Potency, µM (highest dose often 46.1 µM), for inactives: at the top dose activity change, negative = cytotoxicity, hits mostly cytotoxic; HepG2 CAGA-GFP viability, ATP luminescence, 18 h; AID 588856; 0.76% of 410,000 active; also: potency is read from the fitted curve at half-maximal effect
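HepG2 CAGA-GFP cells (1000/well, DMEM with 1% FBS) received compound, then TGF-beta at 500 pg/mL final, and were incubated 18 hours at 37 degrees C. Viability was read by CellTiter-Glo luminescence. Media-only wells were set as complete cell-killing and DMSO as no toxicity.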
Active calls of the source: *; i = inactive; ? = inconclusive; / = no result shown; ! = not confirmed by another sample; [ ] = another dose, or the depositor's remark. Unless noted, calls follow the shape of the dose curve; as a rule, active = well fitted curve in the direction sought with a large enough effect; inconclusive = small, poorly fitted or top-dose-only effect, or another doubt; inactive = no such curve, though single readings can be large; an effect the other way counts as inactive or inconclusive.

SMILES	IL1B secr inh	TGFb inhibitor	S2 tox	ATXN2 expr inh	HepG2 viability
CN(C)CCNc1ncnc2sc(-c3ccccc3)cc12	-72*	-6%	i	?	-24%
CCOCCCNC(=O)/C(C#N)=C/c1ccc([N+](=O)[O-])o1	-111*	-27%	19µM*	?	-5%
COc1ccc2[nH]c3c4c(ccc3c2c1)C(=O)C=CC4=O	-77*	14µM*	6.3µM*	3.5µM*	-75%
O=C1C(Cc2ccccc2)Nc2ncnc(N3CCc4ccccc4C3)c2N1Cc1ccc(Cl)cc1 (centres undefined)	-94*	18µM*	?	?	-20%
CC(C)(C)n1[nH]c2c3c(ccc2c1=O)C(=O)c1ccccc1C3=O	0	10µM*	?	-21%	6.3µM*
CC(C)(C)OC(=O)N1CCC(c2nnc(SCc3ccccc3)o2)CC1	/	-62%	i	-19%	-85%
CCN(CC)C(=O)Cn1c(=O)n(Cc2ccc(C(=O)NCCc3ccc(OC)c(OC)c3)cc2)c(=O)c2ccccc21	/	-7%	i	11%	2%
Cc1ccc(C2=NN(C(=O)c3ccccc3F)C(c3ccccc3F)C2)cc1 (centres undefined)	-16	-12%	i	-34%	-20%
N#Cc1ccccc1OCC(=O)N1CCc2ccccc2C1	0	-19%	i	1%	-8%
Cc1ccc(C2c3cccn3CCN2S(=O)(=O)c2ccc([N+](=O)[O-])cc2)cc1 (centres undefined)	/	-18%	i	-14%	0%
CS(=O)(=O)c1nc(S(=O)(=O)c2ccc(Cl)cc2)c(N2CCN(CCO)CC2)s1	-68*	-16%	i	6%	3%
COc1ccc(-c2ccc(C(=O)NCc3ccc(F)c(F)c3)c3occc23)c(C)c1	-59*	-16%	i	?	-28%
CCc1ccccc1N(CC)C(=O)C(=O)Nc1ccc2nc3n(c(=O)c2c1)CCCCC3	/	0%	?	-9%	1%
CCCCOc1ccc(S(=O)(=O)Nc2cccc(-c3ccc(N4CCOCC4)nn3)c2)cc1	/	?	?	-11%	-4%
Cc1ccc(C2(O)CN(c3ccccc3)C3=[N+]2CCS3)cc1 (centres undefined)	-76*	1%	i	-4%	-15%
Cc1occc1-c1nnc(SCC(=O)c2ccc3c(c2)OCCO3)n1CC1CCCO1 (centres undefined)	8	-6%	i	8%	5%
COC(=O)C1=C(C)NC(C)=C(C(=O)OC)C1c1ccc(-c2cc(Cl)ccc2Cl)o1	-68*	-15%	?	-15%	-3%
O=C(COC(=O)c1ccccc1C(=O)c1ccc(Cl)c([N+](=O)[O-])c1)NC1CC1	-103*	?	28µM*	?	16µM*
CCc1c(C)nc(Nc2nc(C)c3cc(OC)ccc3n2)[nH]c1=O	?	-15%	i	2%	-6%
COC(=O)C1=C[C@@H](C(=O)OC)[C@@H]2C3=C(C(=O)[C@@]2(CC(C)C)NC(=O)c2ccccc2)[C@H](C)n2c(=O)n(-c4ccccc4)c(=O)n2[C@@H]3C1	/	?	/	/	1%
CC(C)c1cc2c(cc1S(=O)(=O)O)[C@@]1(C)CCC[C@@](C)(C(=O)O)[C@@H]1CC2	/	/	i	11%	/
NC(=O)CSc1nc(C23CC4CC(CC(C4)C2)C3)nc2ccccc12	?	-22%	?	/	2%
Cc1ccc(C(=O)c2no[n+]([O-])c2C(=O)c2ccc(C)cc2)cc1	-91*	?	/	?	-80%
COc1ccc(N2CCC(CNC(=S)Nc3cc(C)cc(C)c3)C2)cc1 (centres undefined)	-91*	?	i	?	-46%
COc1ccc(Sc2cnn(-c3ccccc3)c(=O)c2Cl)cc1	?	-8%	i	-4%	-25%
SMILES	IL1B secr inh	TGFb inhibitor	S2 tox	ATXN2 expr inh	HepG2 viability
C1=Cc2ccccc2/C1=C\c1cccc(/C=C2\C=Cc3ccccc32)c1	/	?	/	/	-97%
O=C(N/N=C/c1ccc([N+](=O)[O-])o1)c1ccc(O)cc1	63	?	?	11µM*!	-95%
CC(C)(C)CC(C)(C)NC(=S)NC1CCN(Cc2ccccc2)CC1	-104*	?	?	?	-46%
O=S(=O)(c1cccc(F)c1)N1CCN(c2nc(-c3cccs3)nc3ccccc23)CC1	/	-9%	/	/	8%
CCOc1ccc(C(=O)Nc2nnc(S(=O)(=O)N(CC)c3ccccc3C)s2)cc1	/	-13%	/	/	-5%
CC(=O)Nc1ccc(Nc2nc(Nc3ccc(Cl)cc3)nc(N3CCOCC3)n2)cc1	/	12%	/	/	-26%
COc1ccc(S(=O)(=O)Nc2ccc(F)cc2)cc1N(C)S(=O)(=O)c1ccc(Cl)cc1	-94*	?	i	?	7%
COc1ccc(-n2c(=O)c3c(c4cc(OC)ccc4n3C)n(Cc3cc(C)ccc3C)c2=O)cc1	/	29%	i	7%	9%
Nc1ccc(Oc2cccc(Oc3ccc(N)cc3)c2)cc1	-18	-18%	i	1.8µM*	-22%
Fc1ccc(OCCOCCN2CCCC2)cc1	8	0%	i	-12%	7%
COc1ccc(-c2nn(-c3ccccc3)cc2/C=N/O)cc1OC	-11	-14%	i	/	-43%
CCCCCCC[N+](CC)(CC)CCCCc1ccc(Cl)cc1	?	5%	?	22µM*!	-26%
CCCCOc1ccc(C2=CSC3=NCCN23)cc1[N+](=O)[O-]	-25	-14%	i	19%	-30%
Cc1cc(F)ccc1NC(=O)C1CCCN(S(=O)(=O)c2ccc3c(c2)CCCC(=O)N3)C1 (centres undefined)	/	0%	i	-5%	-8%
O=C(Nc1ccc2c(c1)OCO2)C1Cc2c(-c3ccc(Cl)cc3)ccnc2O1 (centres undefined)	-53*	?	?	?	-39%
CC(=O)c1ccc(NC(=S)N2CCC(Cc3ccccc3)CC2)cc1	-79*	-21%	i	-9%	-3%
Cc1cc2cc(CN(CC3CCCO3)C(=S)NCc3ccco3)c(=O)[nH]c2cc1C (centres undefined)	-75*	?	i	13%	-3%
COCCN=c1scc(-c2cc(OC)ccc2OC)n1/N=C/c1c[nH]c2ccccc12	-50*	?	?	-19%	-35%
CCOC(=O)c1c(C)n(C)c2ccc(O)c(CN(C)C)c12	-53*	?	i	?	-17%
